Bioassay records as filed in PubChem BioAssay.
Only some compounds are listed: those with a hit (about 9.4% of all), similar ones and a draw of the others.
ELG1 DNA repair = ELG1-dependent DNA repair inhibition | Potency, µM (doses to about 46.1 µM), without a hit: top-dose activity change, negative = inhibition, usual class: inhibitors | actives 2.3% (n = 330,000) | HEK293T ELG1-luciferase reporter, luminescence, 16 h; DNA damage induced by 5-fluorouridine; note: % is set by controls: 0 for no effect and ±100 for the full control effect; nearly all actives have a fitted effect of over 55% in size
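DMSO vehicle served as the neutral condition. Each well held 2,000 cells given 5-fluorouridine plus compound; after 16 hr at 37 °C/5% CO2, ONE-Glo was added and luciferase measured 30 min later.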
Rab9 prom act = Rab9 promoter activation | Huh7 Rab9 promoter-luciferase reporter, luminescence, 24 h | Potency, µM (top dose mostly 9.22 µM), without a hit: at the top dose activation, negative = inhibition, actives largely listed as activators | actives 2.8% (n = 320,000) | AID 485297; note: % of control where 0% means no effect; nearly all actives have a fitted effect of over 60% in size
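Using Huh7 cells stably transfected with Rab9 promoter–luciferase, compounds were incubated 24 h at 37 °C, 5% CO2; luciferase luminescence was read 10 min after reagent addition.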
NPC1 prom act = activates the NPC1 promoter. Huh7 NPC1 promoter luciferase reporter, 24 h. Potency, µM (titrated, usually from 9.22 µM), without a hit: at the highest dose activation, hits mostly activators. actives 2.4% (n = 320,000); note: % of control where 0% means no effect; nearly all actives have a fitted effect of over 60% in size
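Stably transfected Huh7 (NPC1 promoter→luciferase), 1500 cells/well in Opti-MEM + 10% FBS, 2 h settle, then compound 24 h at 37 °C. Luminescence after 10 min with Amplite reagent.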
FLuc counter = firefly luciferase modulation, counter-screen for miR-21 project | P08659 | purified FLuc, Km substrates, luminescence inhibition | Potency, µM (series often up to 57.5 µM), for inactives: top-dose activity change, negative = inhibition, most hits filed as inhibitors | actives 6.9% (n = 360,000) | AID 588342;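 note: plate controls were vehicle for no effect and reference inhibitor for full effect; nearly all actives have a fitted effect of over 55% in size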
Target sequence (P08659 whole entry, looked up): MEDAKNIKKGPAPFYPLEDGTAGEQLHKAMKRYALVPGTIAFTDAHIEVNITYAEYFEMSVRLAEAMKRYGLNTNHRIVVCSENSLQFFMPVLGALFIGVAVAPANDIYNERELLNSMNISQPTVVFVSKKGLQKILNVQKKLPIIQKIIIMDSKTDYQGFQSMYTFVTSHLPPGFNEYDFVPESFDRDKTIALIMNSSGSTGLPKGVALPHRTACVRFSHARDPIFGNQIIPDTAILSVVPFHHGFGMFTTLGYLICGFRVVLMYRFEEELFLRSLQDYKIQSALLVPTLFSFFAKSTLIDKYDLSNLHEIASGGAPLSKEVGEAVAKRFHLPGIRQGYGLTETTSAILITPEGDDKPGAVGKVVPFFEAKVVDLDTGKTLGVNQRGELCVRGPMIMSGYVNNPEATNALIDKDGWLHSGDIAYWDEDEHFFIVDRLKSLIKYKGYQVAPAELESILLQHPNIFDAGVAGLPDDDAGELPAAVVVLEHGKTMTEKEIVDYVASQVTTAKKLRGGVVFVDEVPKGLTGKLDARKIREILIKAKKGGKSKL
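Purified P. pyralis luciferase, 10 nM final, with Km-level 10 uM D-luciferin and 10 uM ATP in 50 mM Tris acetate pH 7.5, 10 mM Mg acetate, 0.01% Tween-20, 0.05% BSA; 6-point qHTS titration about 60 µM downward; luminescence read.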
ELG1 genotoxic = induces genotoxicity in HEK293T cells with luciferase-tagged ELG1. HEK293T ELG1-luciferase reporter, luminescence, 16 h. Potency, µM (highest dose often 46 µM), without a hit: at the highest dose activity change, positive = activation, actives largely listed as activators. actives 1.3% (n = 330,000). AID 504466; note: % of control where 0% means no effect; nearly all actives have a fitted effect of over 60% in size
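DMSO vehicle served as control against compound-treated ELG1-luciferase HEK293T cells; exposure lasted 16 hr at 37 °C and 5% CO2, followed by ONE-Glo luminescence detection after 30 min.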
SMN2 splice enh = increases expression of the SMN2 splice variant; HEK293 SMN2-luciferase splicing reporter, luminescence, 30-36 h; AID 1458; actives 2.8% (n = 210,000); Potency, µM (top dose mostly 46.1 µM), inactives show at the top dose activity change, positive = activation, hits mostly activators; note: % of control where 0% means no effect; nearly all actives have a fitted effect of over 55% in size
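qHTS luciferase splicing reporter: luminescence rises when SMN2 exon 7 is included in transfected HEK293 cells. Compound exposure lasted 30-36 h at 37C, with 4.5 mM final sodium butyrate as control, followed by a ONE-Glo read.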
* marks the source's active call; other numbers are inactive results. Calls come from the whole dose curve; as a rule, active = well fitted curve in the direction sought with a large enough effect; inconclusive = small, poorly fitted or top-dose-only effect, or another doubt; inactive = no such curve, though single readings can be large; an effect the other way counts as inactive or inconclusive. Potency is the fitted concentration of half-maximal effect.

Screening COc1cc(/C=N/Nc2nc3ccccc3[nH]2)cc(OC)c1O returned ELG1 DNA repair 1.6%, Rab9 prom act 20.6%, NPC1 prom act 14.2%, FLuc counter 4.78µM* and ELG1 genotoxic 14.3%.
COc1ccc(NC(=O)c2ccc3snnc3c2)cc1OC was read as FLuc counter -16.7% and SMN2 splice enh 6.4%.
Screening CC(=O)c1c(C)[nH]c(C(=O)OCC(=O)Nc2ccccc2Cl)c1C returned ELG1 DNA repair 8.2µM*, Rab9 prom act -8.7%, NPC1 prom act -5.3%, FLuc counter -10.8% and ELG1 genotoxic -1.4%.
Screening COc1ccc(-n2c(-c3ccc(F)cc3)cn3c4c(=O)n(C)c(=O)n(C)c4nc23)cc1 returned FLuc counter -1.5% and SMN2 splice enh 7.2%.
`Cc1ccc(-c2nnc3ccccc3c2C(=O)Nc2cccc(C(F)(F)F)c2)cc1` gave FLuc counter -7.9%.
`C=CCn1c(SCc2c(C)noc2C)nc2sc3c(c2c1=O)CCCC3` gave ELG1 DNA repair 18.4µM*, Rab9 prom act -18.8%, NPC1 prom act -24.5%, FLuc counter 2.2% and ELG1 genotoxic -5.4%.
For CCOc1ccc2nc(NC(=O)c3nc(SCc4ccccc4F)ncc3Cl)sc2c1 the results were FLuc counter 3.7% and SMN2 splice enh 2.8%.
Cc1cc(NS(=O)(=O)c2ccc(Nc3nc(-c4ccc(O)cc4)cs3)cc2)no1 was read as ELG1 DNA repair 8.9%, Rab9 prom act -8.9%, NPC1 prom act -19.9%, FLuc counter 23.9µM*, ELG1 genotoxic 0.1% and SMN2 splice enh 11.9%.
`Nc1ccc(C(=O)Nc2ccccc2C(=O)O)cc1` gave ELG1 DNA repair inconclusive, Rab9 prom act 19.9%, NPC1 prom act 23.8%, FLuc counter 6.01µM*, ELG1 genotoxic inconclusive and SMN2 splice enh -12.8%.
For C#CCOCCOCCOCCNc1nc(N2CCN(C(=O)[C@H](CCCCN)n3cc(CN)nn3)CC2)nc(N2CCN(C(=O)[C@H](CCCN=C(N)N)n3cc(C(N)[C@H](C)CC)nn3)CC2)n1 (some centres undefined) the results were ELG1 DNA repair 26.5% and ELG1 genotoxic 3.4%.
O=C(CC(=O)c1ccccc1)Nc1ccc2c(c1)OCCO2 was read as ELG1 DNA repair inconclusive, Rab9 prom act 1.41µM*, NPC1 prom act 2.51µM*, FLuc counter 6.75µM*, ELG1 genotoxic inconclusive and SMN2 splice enh 12.6µM*.
Screening COc1ccc(-c2cc(-c3ccc(C)cc3)n[nH]2)c(O)c1 returned ELG1 DNA repair inconclusive, Rab9 prom act 1.26µM*, NPC1 prom act 1.26µM*, FLuc counter 4.78µM* and ELG1 genotoxic inconclusive.
`COc1ccc(N2CCN(CCCNC(=O)c3cnn(-c4ccc(F)cc4)c3-n3cccc3)CC2)cc1` gave FLuc counter -5.1%.
S=C(Nc1ccc(N2CCOCC2)cc1)Nc1ccc2nc(-c3ccco3)c(-c3ccco3)nc2c1 was read as ELG1 DNA repair inconclusive, Rab9 prom act 3.9%, NPC1 prom act 1.0%, FLuc counter 15.1µM*, ELG1 genotoxic -2.4% and SMN2 splice enh -11.6%.
Screening O=C(N=Nc1c(O)[nH]c2ccccc12)c1cc(-c2cccs2)[nH]n1 returned ELG1 DNA repair inconclusive, Rab9 prom act 16.7%, NPC1 prom act inconclusive, FLuc counter 12µM* and ELG1 genotoxic 1.7%.
O=C(CSC(=S)N1CCCCC1)c1ccccc1 was read as ELG1 DNA repair inconclusive, Rab9 prom act 0.316µM*, NPC1 prom act 0.501µM*, FLuc counter 1.2µM*, ELG1 genotoxic 0.651µM* and SMN2 splice enh 0.562µM*.
`Cc1cc(C)c2cc(CN(CCO)C(=O)Nc3ccc(Cl)cc3)c(=O)[nH]c2c1` gave ELG1 DNA repair 18.4µM*, Rab9 prom act -5.8%, NPC1 prom act 1.3%, FLuc counter 0.7%, ELG1 genotoxic 0.2% and SMN2 splice enh inconclusive.
